Experimental findings from PubChem BioAssay (NCI) are described below.

What all share (test): NCI-60 one-dose screen, 48 h (100 = growth as untreated, 0 = no growth, -100 = all killed)
The subject of one assay is NCI-H23 lung. To be noted: 10 µM unless noted.
Another assay concerns NCI-H322M lung. The note with it: 10 µM unless noted.
The subject of the next assay is HOP-62 NSCLC. To be noted: 10 µM unless noted.
A further assay relates to NCI-H460 lung. The note with it: 10 µM unless noted.
The test system of the next assay is HOP-92 NSCLC. The note with it: 10 µM unless noted.
A further assay concerns A549/ATCC NSCLC. The note with it: 10 µM unless noted.
The test system of a further assay is 786-0 renal. The note with it: 10 µM unless noted.
For a further assay, the system named is COLO 205 colon. To be noted: 10 µM unless noted.
In a further assay the test system is DU-145 prostate. To be noted: 10 µM unless noted.
The next assay deals with K-562 leukemia. The note with it: 10 µM unless noted.
The test system of a further assay is MALME-3M melanoma. The note with it: 10 µM unless noted.
Another assay concerns MDA-MB-231 breast. The note with it: 10 µM unless noted.
The next assay relates to RXF 393 renal. To be noted: 10 µM unless noted.
A further assay deals with SF-268 CNS. To be noted: 10 µM unless noted.
The test system of a further assay is SF-295 CNS. To be noted: 10 µM unless noted.
In a further assay the test system is SF-539 CNS. The note with it: 10 µM unless noted.
Another assay deals with UACC-257 melanoma. The note with it: 10 µM unless noted.
The test system of another assay is M14 melanoma. To be noted: 10 µM unless noted.
For the next assay, the system named is NCI-H522 lung. To be noted: 10 µM.

The panel holds about 83,000 compounds, 20% with a hit somewhere; the sample as a whole holds those more often.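 Negative percent growth values reflect cell death: -40 means 40% of the cells present at the start died, and -100 means all died.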 Values without a mark were called inactive. Activity calls are given as the source filed them. How the source made its calls: active means growth percent below 10; inactive means the rest.

For `CC1=C([Se]CC(OC(=O)[C@@H](CSSC(C)(C)C)NC(=O)C(C)(C)C)C(=O)NCCCCCC(=O)OCc2ccccc2)C(=O)c2ccccc2C1=O` (stereo partly specified), the growth in the assay on NCI-H23 lung was -30.2% (active); in the assay with NCI-H322M lung, -22.6% (active); in the assay on HOP-62 NSCLC it was -95% (active); with NCI-H460 lung, 1.81% (active); in the assay with HOP-92 NSCLC, -35.9% (active); in the assay on A549/ATCC NSCLC, 1.31% (active). The growth in the assay on 786-0 renal was -55.6% (active); with COLO 205 colon, 40.4%; with DU-145 prostate it was 13.3%; with K-562 leukemia, 7.91% (active); with MALME-3M melanoma it was -39.1% (active); with MDA-MB-231 breast, -15.3% (active). Further, the growth in the assay on RXF 393 renal is -33.5% (active); in the assay with SF-268 CNS it was 7.11% (active); with SF-295 CNS it was -27.8% (active); in the assay on SF-539 CNS it was -69.4% (active); in the assay on UACC-257 melanoma it was -20.8% (active); in the assay with M14 melanoma, -32.5% (active).

Consider `Cc1ccc(C2=NNC(c3sc(Cl)nc3Cl)C2)cc1` (stereo unspecified), for which the growth with NCI-H23 lung is 91%; with NCI-H322M lung it was 83.2%; in the assay with NCI-H460 lung it was 104%; in the assay on HOP-92 NSCLC it was 115%; in the assay on 786-0 renal it was 106%; in the assay with COLO 205 colon, 99.8%. Further, the growth in the assay on DU-145 prostate was 95.6%; with K-562 leukemia, 11.7%; in the assay with MALME-3M melanoma, 77.6%; in the assay with MDA-MB-231 breast it was 92.1%; in the assay with RXF 393 renal, 108%; in the assay on SF-268 CNS, 98.3%. For the same compound, the growth with SF-295 CNS was 101%; in the assay with SF-539 CNS, 118%; in the assay on UACC-257 melanoma, 90.6%; in the assay with M14 melanoma it was 86.5%.

On to `CC(C)Sc1nc(-c2ccc(Br)cc2)c(C#N)c(N2CCCCC2)n1`, for which the growth in the assay with NCI-H23 lung is 110%; in the assay on NCI-H322M lung, 93.7%; with HOP-62 NSCLC, 115%; in the assay on NCI-H460 lung, 104%; in the assay on HOP-92 NSCLC, 105%; in the assay on NCI-H522 lung, 99.3%. Besides, the growth in the assay on 786-0 renal is 82.7%; in the assay on COLO 205 colon, 135%; with DU-145 prostate it was 109%; with K-562 leukemia it was 116%; with MALME-3M melanoma, 94.1%; in the assay with MDA-MB-231 breast it was 90.9%. In addition, the growth was 110% in the assay with RXF 393 renal; 103% in the assay with SF-268 CNS; 96.7% in the assay on SF-295 CNS; 104% in the assay on SF-539 CNS; 109% in the assay with UACC-257 melanoma; 104% with M14 melanoma.

As for `CC(NC(N)=S)c1ccccc1` (stereo unspecified), the growth in the assay on NCI-H23 lung is 110%; in the assay with NCI-H322M lung, 97.8%; in the assay on HOP-62 NSCLC, 85.6%; with NCI-H460 lung, 101%; in the assay with HOP-92 NSCLC, 106%; in the assay on NCI-H522 lung it was 102%. For the same compound, the growth in the assay on 786-0 renal was 98%; with COLO 205 colon it was 107%; in the assay with DU-145 prostate, 115%; in the assay on K-562 leukemia it was 94.6%; with MALME-3M melanoma, 105%; in the assay with MDA-MB-231 breast, 91.9%. Further, the growth was 98% with RXF 393 renal; 106% with SF-268 CNS; 101% with SF-295 CNS; 96.1% in the assay with SF-539 CNS; 104% in the assay with M14 melanoma.

For the compound `COc1ccc(C2=NN(C(N)=S)C(c3ccc4c(c3)OCO4)C2)cc1` (stereo unspecified), the growth in the assay on NCI-H23 lung was 26.7%; in the assay on NCI-H322M lung it was 25.6%; in the assay with HOP-62 NSCLC it was 46.7%; in the assay with NCI-H460 lung it was 42.6%; in the assay on HOP-92 NSCLC, 54%; in the assay on A549/ATCC NSCLC it was 58.6%. In addition, the growth was 30.6% in the assay with 786-0 renal; -3.99% (active) in the assay with DU-145 prostate; 5.68% (active) in the assay with K-562 leukemia; 48.7% with MDA-MB-231 breast; 48.5% in the assay on RXF 393 renal; 21.5% in the assay on SF-268 CNS. The growth in the assay with SF-295 CNS is -9.16% (active); in the assay on SF-539 CNS it was 21.4%; in the assay with UACC-257 melanoma it was 38%; in the assay on M14 melanoma it was 21.6%.

With `CCOC(=O)C1C(=O)NC(C(=O)OCC)(C(=O)OCC)C1CC` (stereo unspecified), the growth with NCI-H23 lung was 112%; with NCI-H322M lung, 119%; with HOP-62 NSCLC it was 109%; in the assay on HOP-92 NSCLC, 98%; with A549/ATCC NSCLC it was 97.2%; with 786-0 renal, 107%. In addition, the growth in the assay with COLO 205 colon is 114%; in the assay on DU-145 prostate, 117%; in the assay on K-562 leukemia it was 114%; in the assay on MDA-MB-231 breast, 98.7%; with RXF 393 renal, 116%; in the assay on SF-268 CNS, 108%. Moreover, the growth in the assay on SF-295 CNS is 113%; in the assay with SF-539 CNS, 122%; with UACC-257 melanoma, 106%; in the assay on M14 melanoma, 110%.

`COc1ccc2c(c1)c(CC(=O)[Se]C)c(C)n2C(=O)c1ccc(Cl)cc1`: the growth in the assay with NCI-H23 lung was 5.36% (active); in the assay on NCI-H322M lung, 55.8%; with HOP-62 NSCLC it was -0.299% (active); with NCI-H460 lung, 3.41% (active); with HOP-92 NSCLC, -6.92% (active); with A549/ATCC NSCLC, 7.25% (active). The growth with 786-0 renal is 9.49% (active); in the assay with COLO 205 colon it was 50.1%; in the assay with DU-145 prostate, -7.9% (active); in the assay with K-562 leukemia it was 29.8%; in the assay on MALME-3M melanoma, -41.9% (active); with MDA-MB-231 breast it was 44.4%. Also, the growth in the assay on RXF 393 renal was 4.4% (active); in the assay on SF-268 CNS, -26.5% (active); in the assay on SF-295 CNS, 12.7%; in the assay with SF-539 CNS it was -17.4% (active); in the assay with UACC-257 melanoma, 3.77% (active); in the assay with M14 melanoma, -13.9% (active).

On to `NC(=O)c1cc(Br)cc(Br)c1NS(=O)(=O)c1ccccc1`, for which the growth is 100% in the assay with NCI-H23 lung; 94.5% in the assay on NCI-H322M lung; 98% with HOP-62 NSCLC; 102% in the assay on NCI-H460 lung; 93.6% in the assay with HOP-92 NSCLC; 108% in the assay on 786-0 renal. Besides, the growth in the assay on COLO 205 colon is 101%; in the assay on DU-145 prostate, 110%; with K-562 leukemia, 122%; in the assay with MALME-3M melanoma, 94.1%; with MDA-MB-231 breast, 88.1%; in the assay on RXF 393 renal, 104%. Moreover, the growth is 108% in the assay on SF-268 CNS; 98.2% in the assay with SF-295 CNS; 98.6% in the assay on SF-539 CNS; 131% in the assay with UACC-257 melanoma; 101% in the assay on M14 melanoma.
